# Measured values as given in PubChem BioAssay.
# Where “and” joins values, the source holds several entries; their conditions need not be identical. Identical values can stand only once. For part of these data: Measured potencies and affinities stand elsewhere. A structure can be active in one record and inactive in another. Calls of active or inactive are those of the source. Cut-off read from the data, not from the text of the source, unless noted: active = inhibition above about 80%; inactive = the rest.
# Legend:
# [1] = test system: Aerobactin synthetase IucA (Klebsiella pneumoniae); test: IucA aerobactin synthetase inhibitors, biochemical, Tocris library, absorbance (AID 1345561; call rule not given here;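 note: 100% = enzyme without compound and 0% = no enzyme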); settings: purified IucA enzyme assay, absorbance (OD) read-out; stronger effect = lower value;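 tested at 8 µM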
# [2] = hESC survival regulators, cell-based (AID 493140; call rule not given here;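 note: cells exposed to compounds for four days before counting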); settings: human embryonic stem cell survival screen; stronger effect = higher value
# [3] = target: Mitogen-activated protein kinase 7 (Homo sapiens) (UniProt Q13164); test: ERK5 transactivation activators in reporter cells, primary screen, cell-based, HTS (AID 1508626;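 active = luciferase signal above three times the same-plate solvent-only control wells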;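 note: luciferase driven by Gal4-ERK5 fusion binding five Gal4 sites before minimal TATA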); settings: HeLa Gal4-ERK5 transactivation, 18 h, at 5 µM, stronger effect = higher value
# [4] = polyglutamine-triggered caspase-3 activation inhibitors, cell-based (AID 1583); settings: polyglutamine-induced caspase-3 activation, cell assay; stronger effect = higher value;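 tested at 10 µM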
# [5] = suppressors of polyQ aggregation in yeast, 75Q-TubU reporter (AID 1593); settings: Yeast 75Q polyglutamine aggregation reporter
# [6] = rescue of polyQ-huntingtin neuronal dysfunction in worms, whole organism, C. elegans mechanosensory neurons, N-terminal huntingtin (AID 1599); settings: touch response, stronger effect = higher value
# [7] = inhibitors of mitochondrial cytochrome c release, biochemical, purified mitochondria (AID 1603); settings: stronger effect = lower value;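 note: mouse liver mitochondria challenged with calcium chloride; signal normalized to the plate average as 100%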
# [8] = inhibitors of polyQ protein aggregation (AID 1604); settings: polyglutamine-induced protein aggregation inhibition assay; stronger effect = higher value; tested at 2.5 µM
# [9] = circadian clock period modulators, cell-based, LOPAC library, luminescence reporter (AID 2774; call rule not given here;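 note: values are relative to mean of DMSO wells on each plate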); settings: circadian reporter cells, at 7 µM, actives lie on both sides
# [10] = test system: Hepatitis C virus NS3 helicase; test: HCV NS3 helicase inhibitors, primary screen, biochemical, fluorescence polarization, LOPAC1280 library (AID 687035; in the data active = inhibition above about 37%); settings: Purified HCV NS3 helicase, Cy5-dT15 ssDNA binding fluorescence polarization; stronger effect = higher value; concentration not given here
# [11] = Cy5 fluorescence quenching or enhancement artefacts, artefact control for HCV NS3 helicase inhibitor project, biochemical, LOPAC1280 (AID 687037; call rule not given here); settings: Cy5-DNA-NS3h complex fluorescence interference counterscreen
# [12] = LFS_MB_1R medulloblastoma cell growth inhibition, synergistic combos for chromothripsis tumors, cisplatin or BGB combos (AID 1671452); settings: LFS_MB_1R medulloblastoma cells, stronger effect = higher value;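 note: cells exposed for 96 hours before readout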
# [13] = CRL2098 osteosarcoma cell growth inhibition, synergistic combos for chromothripsis tumors, BGB or cisplatin IC20 combos (AID 1671454); settings: CRL2098 osteosarcoma cells, drug combinations, stronger effect = higher value;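 note: cells exposed for 96 h before readout; 0% = vehicle DMSO and 100% = killing by high DMSO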
# [14] = HD-MB03 medulloblastoma cell growth inhibition, synergistic combos for chromothripsis tumors, BGB or cisplatin IC20 combos (AID 1671455; in the data active = inhibition above about 83%;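 note: 0% = vehicle DMSO and 100% = high DMSO as cytotoxic control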); settings: HD-MB03 medulloblastoma cells, stronger effect = higher value
# [15] = UWB1.289 ovarian carcinoma cell growth inhibition, synergistic combos for chromothripsis tumors, BGB or cisplatin combos (AID 1671456); settings: UWB1.289 ovarian carcinoma cells, stronger effect = higher value;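 note: cells exposed to compound for four days; 0% = vehicle DMSO and 100% = killing by high DMSO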
# [16] = LFS_MB_2R medulloblastoma cell growth inhibition, synergistic combos for chromothripsis tumors, cisplatin combos (AID 1671457); settings: LFS_MB_2R medulloblastoma cells, stronger effect = higher value;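 note: cells exposed to compound for four days before readout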
# [17] = UWB1.289_BRCA1 ovarian cancer growth, cell-based, BGB or cisplatin combinations (AID 1671459); settings: UWB1.289 BRCA1 ovarian carcinoma, drug combinations, stronger effect = higher value
# [18] = human astrocyte viability loss, single and combined drugs, cytotoxicity control for chromothriptic childhood tumor combination screen, cell-based, BGB or cisplatin IC20 combos (AID 1671460); settings: Human astrocytes, drug combinations, stronger effect = higher value;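 note: cells exposed to compounds for 96 hours before viability readout; 0% = vehicle and 100% = killing control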
# [19] = growth inhibition of RCMB18 medulloblastoma cells, cell-based, cisplatin and BGB IC40 combos (AID 1671462); settings: stronger effect = higher value;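 note: cells exposed to compound for four days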
# [20] = growth inhibition of CRL1545 osteosarcoma cells, cell-based, cisplatin and BGB IC20 combos (AID 1671464); settings: stronger effect = higher value;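 note: cells exposed to compound for 96 hours before readout; 0% = vehicle DMSO and 100% = high DMSO killing control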
# [21] = measured here: combination with BGB IC40, at 0.05 µM
# [22] = measured here: combination with cisplatin, at 0.5 µM
# [23] = measured here: combination with cisplatin, at 5 µM
# [24] = measured here: combination with BGB at IC20, at 0.5 µM
# [25] = measured here: combination with cisplatin at IC20, at 0.5 µM
# [26] = measured here: combo with BGB at IC20, at 0.5 µM
# [27] = measured here: combo with cisplatin at IC20, at 0.5 µM
# [28] = measured here: inhibition with BGB combination, at 0.05 µM
# [29] = measured here: inhibition with cisplatin combination, at 0.05 µM
# [30] = BGB combination, concentration series, at 5 µM
# [31] = cisplatin combination, concentration series, at 5 µM
# [32] = measured here: combo with BGB IC20, at 0.5 µM
# [33] = measured here: combo with cisplatin IC20, at 0.5 µM
# [34] = measured here: BGB IC40 combination, at 0.05 µM
# [35] = measured here: with BGB IC20 combination, at 0.5 µM
# [36] = measured here: with cisplatin IC20 combination, at 0.5 µM
# Mitogen-activated protein kinase 7 (Homo sapiens), sequence (Q13164 whole entry, looked up, the tested form may be a part): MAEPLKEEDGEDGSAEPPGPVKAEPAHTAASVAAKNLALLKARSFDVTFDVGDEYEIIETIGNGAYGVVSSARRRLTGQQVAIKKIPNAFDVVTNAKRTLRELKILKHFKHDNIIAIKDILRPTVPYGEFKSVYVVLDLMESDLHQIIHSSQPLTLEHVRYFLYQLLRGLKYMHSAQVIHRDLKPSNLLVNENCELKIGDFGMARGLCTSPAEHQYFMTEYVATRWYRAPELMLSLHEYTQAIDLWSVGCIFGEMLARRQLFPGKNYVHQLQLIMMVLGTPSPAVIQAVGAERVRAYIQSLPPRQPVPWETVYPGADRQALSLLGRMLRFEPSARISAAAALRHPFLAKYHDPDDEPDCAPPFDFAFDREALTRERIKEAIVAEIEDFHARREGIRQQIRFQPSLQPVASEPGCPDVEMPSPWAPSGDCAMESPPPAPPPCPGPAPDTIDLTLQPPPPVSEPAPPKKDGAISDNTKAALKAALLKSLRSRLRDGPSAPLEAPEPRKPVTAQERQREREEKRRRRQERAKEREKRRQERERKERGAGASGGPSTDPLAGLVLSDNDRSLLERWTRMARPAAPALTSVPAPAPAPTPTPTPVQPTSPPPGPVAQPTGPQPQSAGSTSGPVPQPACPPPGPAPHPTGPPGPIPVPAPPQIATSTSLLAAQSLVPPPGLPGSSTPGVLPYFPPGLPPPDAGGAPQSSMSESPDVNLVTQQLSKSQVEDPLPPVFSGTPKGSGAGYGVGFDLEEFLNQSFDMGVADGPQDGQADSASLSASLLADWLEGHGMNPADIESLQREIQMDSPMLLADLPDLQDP
smiles,measurement,setting,value
COc1ccc(C[C@H](C)NC[C@@H](O)c2ccc(O)c(NC=O)c2)cc1,remaining activity,[1],116% (inactive)
CCOC(=O)c1ccc(OC(=O)CCCCCN=C(N)N)cc1,survival,[2],18.2 (inactive)
same,remaining activity,[1],124% (inactive)
COC(=O)C[C@](O)(CCCC(C)(C)O)C(=O)O[C@@H]1C(OC)=C[C@]23CCCN2CCc2cc4c(cc2[C@H]13)OCO4,remaining activity,[1],98.2% (inactive)
CNCC[C@H](Oc1cccc2ccccc12)c1cccs1,luciferase signal,[3],36 AU (inactive)
CN1CCC[C@H]1c1cccnc1,inhibition,[4],-24.3%
same,score,[5],1.39
same,rescue above control,[6],3.58
same,cytochrome c release ratio,[7],0.71
same,inhibition of aggregation,[8],47.1%
same,period change,[9],0.09 h (inactive)
same,inhibition,[10],0% (inactive)
same,fluorescence ratio (interference),[11],1 (inactive)
NC(Cc1cc(I)c(Oc2ccc(O)c(I)c2)c(I)c1)C(=O)O (centres undefined),inhibition,[4],2%
same,score,[5],1.27
same,rescue above control,[6],-0.14
same,cytochrome c release ratio,[7],4.78
same,inhibition of aggregation,[8],79.3%
CC(C)c1ccc2c(c1)c(SC(C)(C)C)c(CC(C)(C)C(=O)O)n2Cc1ccc(Cl)cc1,period change,[9],0.025 h (inactive)
same,inhibition,[10],0% (inactive)
same,fluorescence ratio (interference),[11],0.9 (inactive)
CC(N)(Cc1ccc(O)c(O)c1)C(=O)O (centres undefined),period change,[9],-0.1 h (inactive)
same,inhibition,[10],0% (inactive)
same,fluorescence ratio (interference),[11],1 (inactive)
NC(=O)c1ncn(C2OC(CO)C(O)C2O)n1 (centres undefined),inhibition,[12]; at 0.5 µM,-9.72% (inactive)
same,inhibition,[12]; [21],-31.9%
same,inhibition,[12]; [22],21.6%
same,inhibition,[12]; [23],-1.97%
same,inhibition,[13]; at 0.5 µM,-9.01% (inactive)
same,inhibition,[13]; [24],-25.7%
same,inhibition,[13]; [25],-6.71%
same,inhibition,[14]; at 0.5 µM,-4.13% (inactive)
same,inhibition,[14]; [26],-1.27%
same,inhibition,[14]; [27],-10.7%
same,inhibition,[15]; at 0.5 µM,3.07% (inactive)
same,inhibition,[15]; [28],9.47%
same,inhibition,[15]; [29],-5.32%
same,inhibition,[16]; at 0.5 µM,1.38% (inactive)
same,inhibition,[16]; [22],-4.76%
same,inhibition,[16]; [23],3.14%
same,inhibition,[17]; [30],5.54%
same,inhibition,[17]; at 0.5 µM,1.33% (inactive)
same,inhibition,[17]; [31],1.04%
same,inhibition,[18]; at 0.5 µM,-5.97% (inactive)
same,inhibition,[18]; [32],-5.76%
same,inhibition,[18]; [33],-5.35%
same,inhibition,[19]; at 0.5 µM,9.1% (inactive)
same,inhibition,"[19]; cisplatin combo, at 5 µM",13.6%
same,inhibition,[19]; [34],7.76%
same,inhibition,[19]; [22],29.4%
same,inhibition,"[19]; single agent, at 5 µM",-9.79%
same,inhibition,[20]; at 0.5 µM,-15.9% (inactive)
same,inhibition,[20]; [35],-14.4%
same,inhibition,[20]; [36],-16.7%
same,inhibition,"[20]; single agent, at 0.05 µM",17.7%
same,inhibition,"[20]; single agent, at 5 µM",-14.1%
O=C1C(c2c(O)[nH]c3ccccc23)=Nc2ccccc21,survival,[2],88 (inactive)
CN1[C@@H]2CC[C@H]1CC(OC(=O)C(CO)c1ccccc1)C2 (some centres undefined),luciferase signal,[3],44 AU (inactive)
CC(C)(C)NC(=O)[C@@H]1C[C@@H]2CCCC[C@@H]2CN1C[C@@H](O)[C@H](Cc1ccccc1)NC(=O)[C@H](CC(N)=O)NC(=O)c1ccc2ccccc2n1,survival,[2],25.4 (inactive)
O=c1[nH]c(=O)n(C2CC(O)C(CO)O2)cc1F (centres undefined),inhibition,[12]; at 0.5 µM,-19.6% (inactive) and -23.9% (inactive)
same,inhibition,[12]; [21],8.22% and -31%
same,inhibition,[12]; [22],23.3% and -25.8%
same,inhibition,[12]; [23],-7.39% and -26.1%
same,inhibition,[13]; at 0.5 µM,-50.2% (inactive) and -54% (inactive)
same,inhibition,[13]; [24],-11.9% and -25.4%
same,inhibition,[13]; [25],-87.1% and -79.9%
same,inhibition,[14]; at 0.5 µM,75.2% (inactive) and 82.3% (active)
same,inhibition,[14]; [26],72.8% and 77.8%
same,inhibition,[14]; [27],79.4% and 87.9%
same,inhibition,[15]; at 0.5 µM,11% (inactive) and 22.1% (inactive)
same,inhibition,[15]; [28],-37.3% and -7.93%
same,inhibition,[15]; [29],-10.2% and -15.2%
same,inhibition,[16]; at 0.5 µM,-6.08% (inactive) and -22.6% (inactive)
same,inhibition,[16]; [22],-26% and -30.3%
same,inhibition,[16]; [23],-20.5% and -22.8%
same,inhibition,[17]; [30],17.5% and 50.3%
same,inhibition,[17]; at 0.5 µM,15.2% (inactive) and 29.3% (inactive)
same,inhibition,[17]; [31],55.7% and 77.6%
same,inhibition,[18]; at 0.5 µM,17.4% (inactive) and 30.8% (inactive)
same,inhibition,[18]; [32],14.4% and 24.7%
same,inhibition,[18]; [33],5.72% and 15.6%
same,inhibition,[19]; at 0.5 µM,-3.13% (inactive) and -17.8% (inactive)
same,inhibition,"[19]; cisplatin combo, at 5 µM",11.8% and 9.06%
same,inhibition,[19]; [34],-3.94% and -12.9%
same,inhibition,[19]; [22],1.15% and 0.687%
same,inhibition,"[19]; single agent, at 5 µM",-14.6% and -9.12%
same,inhibition,[20]; at 0.5 µM,30.4% (inactive) and 66.8% (inactive)
same,inhibition,[20]; [35],10.3% and 56.4%
same,inhibition,[20]; [36],40.5% and 71.6%
same,inhibition,"[20]; single agent, at 0.05 µM",7.06% and 11.7%
same,inhibition,"[20]; single agent, at 5 µM",91.4% and 96.1%
CN1C2CCC1CC(OC(c1ccccc1)c1ccccc1)C2 (centres undefined),inhibition,[4],-6.22%
same,score,[5],1.2
same,rescue above control,[6],-5.92
same,cytochrome c release ratio,[7],1
same,inhibition of aggregation,[8],62%
same,period change,[9],0.035 h (inactive)
same,inhibition,[10],-5% (inactive)
same,fluorescence ratio (interference),[11],1 (inactive)
